In the library only some 2.2% were active in any assay of this set; here they are far more common.
ATXN2 expr inh = Primary qHTS for Inhibitors of ATXN expression; HEK-293 ATXN2-luciferase reporter, luminescence, 24 h; Potency, µM (highest dose often 57 µM), hits mostly inhibitors; hit rate 0.72% among 360,000; also: nearly all actives have a fitted effect of over 55% in size
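ATXN2-luciferase reporter cells (luciferase flanked by upstream and downstream ATXN2 gene portions) were treated 24 h at 37 °C with compounds at up to 57 uM. SteadyGlo luminescence gave expression; GF-AFC fluorescence gave viability.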
mIDH1 inhibitor = qHTS for Inhibitors of mutant isocitrate dehydrogenase 1 (IDH1): qHTS. Isocitrate dehydrogenase [NADP] cytoplasmic (Homo sapiens), O75874. IDH1-R132H enzyme, NADPH consumption, diaphorase/resazurin fluorescence. Potency, µM (top dose mostly 76.6 µM), hits mostly inhibitors. hit rate 0.093% among 390,000; also: nearly all actives have a fitted effect of over 65% in size
Target sequence (O75874 whole entry R132H, stated change not applied): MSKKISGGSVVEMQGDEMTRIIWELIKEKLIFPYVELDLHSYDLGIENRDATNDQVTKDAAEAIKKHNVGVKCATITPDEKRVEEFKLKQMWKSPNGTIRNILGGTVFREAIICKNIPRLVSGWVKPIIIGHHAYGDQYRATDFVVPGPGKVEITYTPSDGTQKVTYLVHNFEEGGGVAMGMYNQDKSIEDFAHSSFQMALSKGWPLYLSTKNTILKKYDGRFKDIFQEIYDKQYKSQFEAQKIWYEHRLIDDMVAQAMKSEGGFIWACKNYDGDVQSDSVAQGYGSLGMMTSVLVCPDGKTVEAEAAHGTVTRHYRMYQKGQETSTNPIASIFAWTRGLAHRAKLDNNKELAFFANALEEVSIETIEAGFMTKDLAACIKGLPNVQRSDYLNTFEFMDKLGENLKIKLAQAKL
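IDH1-R132H (0.5 ug/mL) preincubated 30 min with compound, then NADPH (0.016 mM) and alpha-KG (2 mM) added; 80 min at RT, pH 7.5. Remaining NADPH coupled via diaphorase/resazurin to fluorescence (540/590 nm); concentration-response curves normalized to no-enzyme control.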
ATXN viability = Viability Counterscreen for Primary qHTS for Inhibitors of ATXN expression; S2 cells (HEK-293 line with an ATXN2-luciferase reporter) viability, CellTiter-Fluor protease fluorescence, 24 h; Potency, µM (doses to about 56.7 µM), usual class: cytotoxic; hit rate 0.49% among 400,000; AID 651635, 2014; also: nearly all actives have a fitted effect of over 40% in size
LDHA block = qHTS assay for inhibitors of human lactate dehydrogenase; activity change, % (values are at about 110 or 230 µM); purified LDHA, NADH/diaphorase-resazurin fluorescence; stronger effect = lower value; AID 1347041, 2019; hit rate 0.15% among 480,000; in the data active = activity change below about -30%; inconclusive = mostly about -25% to -30%
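Enzyme activity of human lactate dehydrogenase 5 (2 nM; 0.06 mM NADH, 0.2 mM pyruvate, 5 min, RT) is measured via a resazurin/diaphorase fluorescence readout of residual NADH.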
HepG2 viability = qHTS for Inhibitors of TGF-b: Cytotox Counterscreen; HepG2 CAGA-GFP viability, ATP luminescence, 18 h; Potency, µM (top dose mostly 46.1 µM), most hits filed as cytotoxic; hit rate 0.76% among 410,000
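HepG2 CAGA-GFP cells (1000/well, DMEM with 1% FBS) received compound, then TGF-beta at 500 pg/mL final, and were incubated 18 hours at 37 degrees C. Viability was read by CellTiter-Glo luminescence. Media-only wells were set as complete cell-killing and DMSO as no toxicity.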
TGFb inhibitor = qHTS for Inhibitors of TGF-b; HepG2 CAGA-GFP TGF-b/SMAD3 reporter, GFP fluorescence, 18 h; TGF-beta stimulated, 500 pg/mL final; Potency, µM (highest dose often 46.1 µM), actives largely listed as inhibitors; AID 588855, 2011; hit rate 1.2% among 410,000; also: nearly all actives have a fitted effect of over 65% in size
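HEPG2 CAGA-GFP cells (1000/well, DMEM with 1% FBS) were pre-incubated 2 h at 37 degrees C, given compound by pin tool, then stimulated with TGF-beta at 500 pg/mL final for 18 h before per-cell GFP fluorescence imaging.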
Of the large screens only hits and unclear results are named; the others gave an inactive call. Unless noted, calls follow the shape of the dose curve; as a rule, active = well fitted curve in the direction sought with a large enough effect; inconclusive = small, poorly fitted or top-dose-only effect, or another doubt; inactive = no such curve, though single readings can be large; an effect the other way counts as inactive or inconclusive.

CC(=O)NCc1ccc(-c2nc3ccccc3s2)cc1	none (no result: ATXN2 expr inh)
Cc1cccc(Nc2nc(N)c([N+](=O)[O-])c(N3CCC(C)CC3)n2)c1	TGFb inhibitor 14.1µM
O=C(CNC(=O)C1CCCCCC1)OC(C(=O)Nc1cc(C(F)(F)F)ccc1Cl)c1ccccc1 (centres undefined)	none (no result: ATXN2 expr inh, mIDH1 inhibitor, ATXN viability, HepG2 viability, TGFb inhibitor)
CCC/C=C/c1ccc(CN2C(C(C)C)C(=O)N(Cc3cn(CCOCOC)nn3)CCS2(=O)=O)cc1 (centres undefined)	none
COc1ccc(C(=O)c2sc(Nc3ccccc3)c(C(=O)Nc3ccc(OC)c(OC)c3)c2N)cc1	none
CCOc1ccc(NC(=O)CN(C)C(=O)CSCc2ccc(C)cc2)cc1OCC	HepG2 viability 5µM
Oc1ccc(NC(=S)N=Nc2c(O)[nH]c3ccccc23)cc1	ATXN viability inconclusive, TGFb inhibitor inconclusive
CC12CCC=CC1C(c1cccc(Br)c1)N(Cc1ccccc1)C2=O (centres undefined)	TGFb inhibitor 12.6µM (no result: ATXN2 expr inh, mIDH1 inhibitor, ATXN viability, LDHA block)
Cc1ccc(CC#N)c(-c2c(CC#N)ccc(C)c2C)c1C	none (no result: ATXN2 expr inh)
CCOc1ccc(-c2ccc(SC)nn2)cc1	ATXN2 expr inh inconclusive, HepG2 viability 13µM
N#Cc1cccc(-n2c(-c3ccccc3)nnc2-c2ccccc2)c1C#N	none
O=C(NC(Cc1ccccc1)C(=O)O)/C(=C/c1ccccc1)NC(=O)c1ccco1 (centres undefined)	none
O=C(Nc1nnc(C2CC2)s1)c1ccc2ccccc2n1	none (no result: ATXN2 expr inh, mIDH1 inhibitor, ATXN viability, HepG2 viability, TGFb inhibitor)
CCN1c2ccccc2N(C)C1(C)c1ccccc1 (centres undefined)	ATXN2 expr inh 18µM, TGFb inhibitor 8.9µM
COc1ccc(/C=C2\SC(=O)N=C2N)cc1OC	none (no result: ATXN2 expr inh)
Cn1c(N/N=C/c2cc3ccccc3nc2Cl)nc2ccccc21	HepG2 viability 5.62µM
c1ccc(COc2ccccc2CNC23CC4CC(CC(C4)C2)C3)cc1	ATXN2 expr inh 16µM, HepG2 viability 10µM, TGFb inhibitor inconclusive (no result: ATXN viability)
Cc1ccc(CN2[C@@H](Cc3ccccc3)C(=O)CS2(=O)=O)cc1	TGFb inhibitor inconclusive
COC(=O)c1cccc(NC(=O)NC(=O)c2ccccc2Cl)c1	none
O=C(Nc1cccc2cccnc12)c1cccs1	none (no result: ATXN2 expr inh, mIDH1 inhibitor, ATXN viability)
CCOC(=O)C1=C(C)Nc2ncnn2C1/C=C/c1ccccc1 (centres undefined)	none
CSc1ccccc1NC(=O)CN(C)CC(=O)Nc1c(F)cccc1F	LDHA block -55
O=C(NCc1cccnc1)/C(=C\c1ccc(-c2cccc(Cl)c2)o1)S(=O)(=O)c1ccccc1	ATXN2 expr inh 25.1µM, TGFb inhibitor 15.8µM (no result: ATXN viability)
COc1ccc(-c2nnc(NC(=O)CSc3ccc(C)cc3)s2)cc1OC	none
FC(F)(F)c1ccccc1Cc1c(C2CCCCC2)nc2ccc(Cl)cn12	ATXN2 expr inh inconclusive, ATXN viability 18µM, TGFb inhibitor inconclusive (no result: mIDH1 inhibitor)
CC(NC(=O)c1csc2ccccc12)C1CC2CCC1C2 (centres undefined)	none (no result: ATXN2 expr inh, mIDH1 inhibitor, ATXN viability, HepG2 viability, TGFb inhibitor)
O=c1[nH]nc(OCCCc2ccc(Cl)cc2)c(NCc2cccnc2)c1Br	ATXN2 expr inh 24µM (no result: mIDH1 inhibitor, ATXN viability, LDHA block, HepG2 viability, TGFb inhibitor)
CCN1/C(=C/c2ccc3ccccc3[n+]2CCCS(=O)(=O)[O-])C=Cc2cc(C)ccc21	ATXN viability 17.8µM, LDHA block inconclusive
N=c1n(Cc2ccccc2)c2ccccc2n1CC(O)COc1ccccc1 (centres undefined)	ATXN2 expr inh inconclusive, ATXN viability inconclusive, TGFb inhibitor inconclusive
CCn1c(C)nnc1SCC(=O)Nc1cccc(Cl)c1	none
Cc1cccc(-c2noc(CN(C(C)C)S(=O)(=O)c3ccc(F)cc3)n2)c1	none
OCCN1CCN(C2Cc3cc(Cl)ccc3Sc3ccc(Cl)cc32)CC1 (centres undefined) (tested in a mixture with another compound)	ATXN2 expr inh inconclusive, ATXN viability inconclusive, HepG2 viability 10µM, TGFb inhibitor inconclusive

Assay outcomes as filed in PubChem BioAssay.
